Source: PubChem BioAssay
A selection: hits, their analogues and other compounds. The true share with any hit is near 2.2%.
Ba/F3 V617F tox – lowers viability of Ba/F3 cells expressing EpoR and JAK2V617F; inhibition, % at 5.6 µM; AID 1446; ATP luminescence; hit rate 1.1% among 220,000;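 active = inhibition above the campaign mean plus 3 SD over all tested compounds, cut at about 24% in these data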;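 note: cytokine-independent growth of Ba/F3 cells driven by EpoR plus mutant JAK2; 0% = DMSO-treated cells and 100% = JAK inhibitor I control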
KLF5 inhibitor – inhibitors of KLF5 expression | DLD-1 KLF5 promoter-luciferase reporter, luminescence | inhibition, % at 5 µM | hit rate 0.23% among 290,000;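 active = inhibition above a per-plate limit of that plate's mean compound inhibition plus 3 SD, cut at about 60% in these data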;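 note: 0% = DMSO wells and 100% = LY294002 at 200 µM; higher means less KLF5 promoter-driven luciferase light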
APP transl inh – APP translation inhibition; AID 1285; SH-SY5Y APP 5'UTR-luciferase reporter, luminescence; inhibition, % at 2 µM; hit rate 0.82% among 190,000;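 active = inhibition above a set limit, derived from the sample mean plus 3 SD, cut at about 45% in these data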
BaF3 parental – parental Ba/F3 viability inhibition as JAK2V617F counter-screen; CellTiter-Glo ATP luminescence; hit rate 1.1% among 220,000; inhibition, % at 5.6 µM; AID 1486;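 active = inhibition above a per-campaign cutoff, the mean inhibition of all tested compounds plus 3 SD, cut at about 27% in these data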;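 note: 0% = DMSO wells and 100% = JAK Inhibitor I control wells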
aSyn UTR inh – 5' untranslated region of α-synuclein, MLPCN primary screen; AID 1813; inhibition, % (tested at 7.5 µM); alpha-synuclein 5'UTR reporter, inhibitor activity; hit rate 0.82% among 300,000; in the data active = inhibition above about 60%;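 note: H4 neuroglioblastoma cells stably carrying SNCA 5'UTR luciferase fusion; 0% = DMSO wells and 100% = positive control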
IEC-6 tox – IEC-6 cytotoxicity, counter-screen for KLF5 inhibitors | luminescence viability | inhibition, % at 5 µM | hit rate 0.78% among 290,000; in the data active = inhibition above about 22%;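 note: 0% = plate median of test compound wells and 100% = cytotoxic reference compound wells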
The depositor's hits bear a star; nt = no result given.

SMILES	Ba/F3 V617F tox	KLF5 inhibitor	APP transl inh	BaF3 parental	aSyn UTR inh	IEC-6 tox
COC(=O)C(C)NC(=O)CNS(=O)(=O)c1ccc(F)cc1 (stereo unspecified)	-0.6	-36.0	15.1	6.5	-3.7	-2.4
COc1ccc2[nH]c3c(c2c1)CCNC3=O	nt	nt	nt	nt	-23.4	nt
Cc1cc(-c2ccccc2)cc(-c2ccccc2)[n+]1C	72.9*	-6.0	-3.5	68.4*	nt	3.6
CC(C(=O)Nc1ccc(O)cc1C(=O)O)N1C(=O)/C(=C\c2cccs2)SC1=S (stereo unspecified)	nt	-17.1	nt	nt	7.2	-8.3
O=C(NCc1ccccc1)c1cccc(COc2ccc3c(c2)CCC3)c1	2.0	-85.2	-105.3	4.3	16.8	8.4
CCOc1ccccc1C1C2=C(COC2=O)Nc2cc3c(cc21)OCO3 (stereo unspecified)	83.0*	62.9*	95.8*	73.9*	116.9*	90.8*
O=C(c1ccc(NS(=O)(=O)/C=C/c2ccccc2)cc1)N1CCCCC1	nt	nt	nt	nt	11.4	nt
COc1ccc(C)cc1NC(=O)C(=O)NCc1ccncc1	-1.8	-5.6	-11.4	96.2*	-0.6	2.2
CN(C)c1ccc(NC(=O)C2C3C=CC(C3)C2C(=O)O)cc1 (stereo unspecified)	nt	-24.4	nt	nt	-73.5	0.7
Cc1c(C(=O)N/N=C/C(C)C)[nH]c2c([N+](=O)[O-])cccc12	-2.2	2.1	92.4*	2.8	68.0*	7.3
O=c1c2[nH]c3ccccc3c2ncn1CCC1=CCCCC1	-0.8	-38.1	-35.0	0.5	-120.7	-3.6
CC1(C)CC(N2CCN(c3ccccc3)CC2)=CC(=[N+]2CCCC2)C1	85.4*	-3.7	-8.6	75.3*	-3.0	14.4
CC1CCN(c2c(NCc3ccc(C(=O)N4CCc5ccccc54)cc3)c(=O)c2=O)CC1	0.6	-13.8	2.8	3.6	88.0*	-0.4
Cc1cc(C)c(S(=O)(=O)Nc2cc(SCC(=O)O)c(O)c3ccccc23)cc1C	0.9	-22.9	5.8	11.1	66.8*	8.3
CCc1ccc(-c2cc(C(=O)N/N=C/c3c[nH]c4ccccc34)[nH]n2)cc1	2.7	-94.7	-208.4	9.4	-2.8	8.1
Cc1ccc(NC(=O)Cc2sc(C)nc2-c2ccc(C)cc2)cc1	20.6	6.0	-8.1	39.4*	-5.5	2.0
CCCOc1ccc(CCCN=C(N)N)cc1Cl	25.1*	-1.8	nt	46.1*	-17.4	9.7
CC1CC(C)(C)Nc2ccc(OC(=O)c3ccco3)cc21 (stereo unspecified)	4.0	-11.5	30.1	6.1	70.3*	8.8
CSCC(O)Cn1ncc2ccccc2c1=O (stereo unspecified)	-0.9	-18.2	nt	-2.4	-40.1	3.4
CN(C)C(CNC(=O)c1ccc(C2SCCS2)cc1)c1ccccc1 (stereo unspecified)	nt	-34.7	nt	nt	-99.5	3.9
CN(C(=O)c1ccccc1-c1ccccc1C(=O)O)c1ccccc1	nt	-13.6	nt	nt	-7.8	2.1
O=C(NCC1CCCO1)c1ccc(CSCc2cccc(F)c2)o1 (stereo unspecified)	2.1	-5.4	5.1	2.9	-6.5	-2.1
Cc1cc([N+](=O)[O-])nn1CCC(=O)Nc1nccs1	-4.3	-14.6	-3.6	4.7	6.3	-3.8
CCN1C(=O)C(=O)N(CC(=O)Nc2ccccc2Oc2ccccc2)C1=O	1.2	6.8	7.8	10.4	7.9	-3.2
C=CCc1cc(Cl)ccc1OCCNCCCOC	3.7	-25.9	-0.5	91.5*	23.7	-6.5
SMILES	Ba/F3 V617F tox	KLF5 inhibitor	APP transl inh	BaF3 parental	aSyn UTR inh	IEC-6 tox
COc1cc(Cn2c(-c3nonc3N)nc3ccccc32)ccc1C	1.4	0.8	89.6*	2.7	96.2*	9.7
O=C(N/N=C\c1ccc([N+](=O)[O-])s1)c1cncc(Br)c1	2.4	-19.1	30.6	7.8	77.2*	9.8
O=C1CCCC(=NCc2ccco2)C1	-2.1	-6.6	20.5	-1.3	10.2	1.7
Cc1cc(Br)ccc1NC(=O)CNC(=O)Cn1ncc(Cl)c(Cl)c1=O	2.7	7.8	96.2*	7.6	62.7*	6.4
COc1ccc(Nc2oc(COc3ccc(OC)cc3)nc2C#N)cc1	-3.5	4.3	4.2	-1.6	77.9*	1.1
CN(C)c1nc(N/N=C/c2ccccc2O)nc(Nc2ccc(F)cc2)n1	-1.9	-2.9	48.4*	5.2	-60.2	3.4
CCn1c(C)c(C(=O)O)c2cc(OC)c3ccccc3c21	nt	8.1	nt	nt	0.5	-3.8
COc1ccc(NC(=S)N2CCN(c3ncccn3)CC2)cc1	0.3	-26.8	8.2	3.4	12.5	-0.7
Cc1cc(C)c(S(=O)(=O)Nc2ccc3c(c2)CCC3)c(C)c1	6.6	-4.3	1.9	9.1	-2.4	5.3
